The values that follow come from publication PMC5540273 (PLoS ONE, 2017).
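Further: KINOMEscan kinase panel screen.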

The first assay concerns RPS6KA5(Kin.Dom.2-C-terminal). Particulars: concentration: 1 μM, replicates: in singlicate; n = 1.
On to `NCCCC(NC(=O)c1cc(Br)c(-c2ccnc3[nH]ccc23)s1)c1ccccc1.O=C(O)C(F)(F)F.O=C(O)C(F)(F)F` (stereo not shown) [GSK1287544], for which the “%Inh” value turned out to be 5%. In the case of `CN(C)Cc1ccc(-c2ccc3c(Nc4ccc(Oc5ccccn5)cc4)ccnc3c2)o1` [GW567148], the “%Inh” value is 0%. Consider `Cn1cc(-c2ccc3c(c2)CCN3C(=O)Cc2cccc(Cl)c2)c2c(N)ncnc21` [GSK2606590], for which the “%Inh” value was 0%. On the same count and under the same terms, the same measure for `O=c1[nH]cc(-c2ccc(N3CCOCC3)cc2)c2sc(-c3cn[nH]c3)cc12` [GSK2276055]: 28%; for `CN1CCN(Cc2cccc(-c3ccc4c(Nc5ccc(Oc6ccccc6)cc5)ccnc4c3)c2)CC1` [GW578342]: 21%. The same measure, in the same setting: the same measure for `COc1cccc(-c2ccc3c(NC(=O)C4CC4)n[nH]c3n2)c1` [SB-710903]: 12%.

The next assay deals with T1, RSK1(Kin.Dom.1-N-terminal).
T1 construct: gene RPS6KA1
Particulars: concentration: 1 μM, replicates: in singlicate; n = 1.
In the case of `Cc1cccc(Nc2nc(N[C@H]3CCNC3)ncc2C(N)=O)c1.Cl` [GSK2197149], the “%Inh” value was determined as 22%. On the same count and under the same terms, the same measure for `O=C(Nc1ccccc1F)NC1CCN(c2ccnc(Nc3ccc(F)cc3)n2)CC1` [GSK1379800]: 19%; for `CN(C)S(=O)(=O)c1cc(-c2ccc3nccc(-c4cccc(S(N)(=O)=O)c4)c3c2)cnc1N` [GSK1669921]: 0%; for `COc1ccc(CNC(=O)NC2CCN(c3ccnc(Nc4ccc(F)cc4)n3)CC2)cc1` [GSK1379788]: 18%. Same read-out and setting: the same measure for `Cl.Cl.NCC(C(=O)Nc1cc(Br)c(-c2ccnc3[nH]ccc23)s1)c1ccccc1` (stereo not shown) [GSK1269851]: 6%; for `COC(=O)Nc1nc2ccc(Oc3ccc(NC(=O)Nc4cc(C(F)(F)F)ccc4F)cc3)cc2n1C.Cl` [GW692089]: 0%. Turning to `Nc1ncc(-c2cccnc2)c2scc(-c3ccc4c(c3)CCN4C(=O)Cc3ccccc3)c12` [GSK683281], the “%Inh” value is recorded as 21%. Still for that read-out and setting: the same measure for `Cc1ccc(C(=O)Nc2ccc(Nc3ccnc4cc(-c5nccs5)ccc34)cc2O)cc1.Cl` [GW494702]: 0%; for `Cn1cc(-c2[nH]c3cc(NC(=O)[C@H](N)C4CCCCC4)cc4c3c2C=NNC4=O)cn1`: 60%.

Consider `CCc1ccc(-c2ccc3c(c2)-c2c(cnn2C)S(=O)(=O)N3C)cc1`, for which the “%Inh” value turned out to be 10%. Still for that read-out and setting: the same measure for `Nc1ncc(-c2ccc3nccc(-c4ccncc4)c3c2)cc1S(=O)(=O)N1CCOCC1` [GSK1627798]: 14%; for `O=C(Nc1n[nH]c2nc(-c3ccc(O)cc3)ccc12)C1CC1` [SB-710363]: 14%; for `O=C(O)C(F)(F)F.O=C(O)C(F)(F)F.O=c1[nH]ccc2nc(N[C@@H]3CCCNC3)nc(Nc3ccc(S(=O)(=O)N4CCOCC4)cc3)c12` [GSK2177277]: 96%. `COc1cccc(NC(=O)NC2CCN(c3ccnc(Nc4cc(OC)c(OC)c(OC)c4)n3)C2)c1` (stereo not shown) [GSK1379763]: the “%Inh” value came to 12%. Same read-out and setting: the value for `CCS(=O)(=O)c1ccc(OC)c(Nc2nccc(-c3c(-c4cccc(NC(=O)c5c(F)cccc5F)c4)nn4ncccc34)n2)c1` [GSK326180] was 64%; that for `COC(=O)Nc1nc2cc(Oc3ccc(NC(=O)Nc4cc(C(F)(F)F)ccc4F)cn3)ccc2[nH]1.Cl.Cl` [GW681170] was 0%; that for `COc1cc(Nc2nccc(N3CCC(NC(=O)Nc4cccc(C(C)=O)c4)C3)n2)cc(OC)c1OC` (stereo not shown) [GSK1379753] was 15%. Same read-out and setting: the same measure for `COc1cc(Nc2nccc(-c3c(-c4cccc(NC(=O)c5c(F)cccc5F)c4)nn4ccccc34)n2)cc(OC)c1OC` [GSK323521]: 5%. In the case of `Cl.Cl.NCC(NC(=O)c1cc(-c2ccccc2)c(-c2ccnc3[nH]ccc23)s1)c1ccccc1` (stereo not shown) [GSK1321561], the “%Inh” value is reported as 0%.

For the molecule `Cl.c1ccc(-c2ccc3c(Nc4ccc5[nH]ncc5c4)ccnc3c2)nc1` [GW440137], the “%Inh” value worked out at 20%. On to `CCn1c(-c2nonc2N)nc2c(C#CC(C)(C)O)ncc(OCCCCN)c21.O=C(O)C(F)(F)F.O=C(O)C(F)(F)F` [GSK507274], for which the “%Inh” value amounted to 18%. Still for that read-out and setting: the value for `CN1CCN(CCCNc2nccc(-c3c(-c4ccc(F)cc4)nn4cc(C(F)(F)F)ccc34)n2)CC1` [GW621581] was 0%; that for `Cl.Cl.NCC(NCc1ccc(-c2ccnc3[nH]ccc23)s1)c1ccccc1` (stereo not shown) [GSK1321565] was 25%. For `COc1cc(Nc2ncc3c(C)nc(-c4cc5ccccc5[nH]4)n3n2)cc(OC)c1OC` [GW869516], the “%Inh” value stood at 91.7%. Still for that read-out and setting: the value for `Nc1ncnc2c1nc(-c1ccccc1)n2-c1ccccc1` [SKF-97293] was 19%. On the same count and under the same terms, the same measure for `O=C(Nc1cccc(-c2nn3ccccc3c2-c2ccnc(Nc3cccc(C(F)(F)F)c3)n2)c1)c1c(F)cccc1F` [GSK292658]: 81%; for `CCCCc1nn2ncccc2c1-c1ccnc(Nc2ccc(N3CCN(C)CC3)cc2)n1` [GW684941]: 0%. In the case of `Fc1ccc(-c2ncn(C3CCNCC3)c2-c2ccnc(Oc3ccc(-c4ccccc4)cc3)n2)cc1` [SB-245391], the “%Inh” value is 27%. The same measure, in the same setting: the same measure for `FC(F)(F)c1ccc(/C=C/c2cncnc2Nc2ccc3[nH]c(Cc4ccccc4)nc3c2)cc1` [GW709199]: 3%; for `CC(=O)N1CCN(c2ccc(Nc3nccc(-c4sc(C(C)C)nc4-c4cccc(NS(=O)(=O)c5cccc(Cl)c5)c4)n3)cn2)CC1` [GSK1660437]: 10%; for `CC(=O)Nc1nc2cnc(Nc3cc(NC(=O)c4cccc(C5(C#N)CC5)c4Cl)ccc3C)nc2s1`: 0%.

For the molecule `NCCCC(NC(=O)c1cc(Br)c(-c2ccnc3[nH]ccc23)s1)c1ccccc1.O=C(O)C(F)(F)F.O=C(O)C(F)(F)F` (stereo not shown) [GSK1287544], the “%Inh” value is on record as 0%. The same measure, in the same setting: the same measure for `CN(C)Cc1ccc(-c2ccc3c(Nc4ccc(Oc5ccccn5)cc4)ccnc3c2)o1` [GW567148]: 0%; for `Cn1cc(-c2ccc3c(c2)CCN3C(=O)Cc2cccc(Cl)c2)c2c(N)ncnc21` [GSK2606590]: 4%. The same measure, in the same setting: the same measure for `O=c1[nH]cc(-c2ccc(N3CCOCC3)cc2)c2sc(-c3cn[nH]c3)cc12` [GSK2276055]: 29%. The same measure, in the same setting: the same measure for `CN1CCN(Cc2cccc(-c3ccc4c(Nc5ccc(Oc6ccccc6)cc5)ccnc4c3)c2)CC1` [GW578342]: 26%; for `COc1cccc(-c2ccc3c(NC(=O)C4CC4)n[nH]c3n2)c1` [SB-710903]: 20%.
